Cruzain inh noDet = qHTS Assay for Promiscuous and Specific Inhibitors of Cruzain (without detergent). purified cruzain, Z-FR-AMC fluorescence, no detergent. Potency, µM, for the others: max response, negative = inhibition, most hits filed as inhibitors. 200,000 compounds, 2.3% hits. AID 1476, 2009;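 further: plate controls were enzyme without inhibitor for no effect and buffer without enzyme for full effect; nearly all actives have a fitted effect of over 40% in size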
Target sequence (P25779 123-467 limits assumed): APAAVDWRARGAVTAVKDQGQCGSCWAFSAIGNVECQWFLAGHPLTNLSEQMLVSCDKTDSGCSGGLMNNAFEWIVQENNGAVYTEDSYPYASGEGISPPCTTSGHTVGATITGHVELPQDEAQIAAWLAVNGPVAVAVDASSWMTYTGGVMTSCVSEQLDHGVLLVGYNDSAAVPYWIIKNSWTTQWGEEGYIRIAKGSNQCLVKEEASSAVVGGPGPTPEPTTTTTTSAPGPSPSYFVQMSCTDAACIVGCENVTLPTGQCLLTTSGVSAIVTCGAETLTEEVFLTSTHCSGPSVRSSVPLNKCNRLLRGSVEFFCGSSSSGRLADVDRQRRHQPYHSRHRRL
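Purified cruzain at 1.5 nM, pre-incubated 15 min with compound at room temperature in 100 mM sodium acetate pH 5.5, 5 mM DTT, 0.00005% Triton X-100. Reaction started with 2 uM Z-FR-AMC; AMC fluorescence increase over 60 s gives rate.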
Cruzain Triton = qHTS Assay for Promiscuous and Specific Inhibitors of Cruzain (with detergent). Cruzipain (Trypanosoma cruzi), P25779. purified cruzain, Z-FR-AMC fluorescence, 0.01% Triton. Potency, µM, inactives show max response, negative = inhibition, most hits filed as inhibitors. 200,000 compounds, 0.43% hits. AID 1478, 2009;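 further: plate controls were neutral wells for no effect and buffer without enzyme for full effect; nearly all actives have a fitted effect of over 40% in size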
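Steps: dispense cruzain (1.5 nM final) in acetate buffer pH 5.5 with DTT and 0.01% Triton X-100; pin-transfer compounds; incubate 15 min RT; add Z-FR-AMC (2 uM final); read fluorescence every 30 s, using the 60 s intensity change.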
Active calls of the source: *. Most compounds without a hit are left out; they make up all but 2.5% or so of the library. The call rests on the fitted dose curve; in most records, active means well fitted curve in the direction sought with a large enough effect; inconclusive means small, poorly fitted or top-dose-only effect, or another doubt; inactive means no such curve, though single readings can be large; an effect the other way counts as inactive or inconclusive. Potency means the concentration at half of the fitted maximal effect.

What do the screens show for `CCOC(=O)c1ccc(-c2ccc(C3Nc4ccccc4C(=O)N3O)o2)cc1` (stereo not given)?
Cruzain inh noDet: inconclusive; Cruzain Triton: -15%

Results for CC(C)c1ccc(NC(=O)C2CCCN(S(=O)(=O)c3ccc4[nH]c(=O)ccc4c3)C2)cc1 (stereo not given) ?
Cruzain inh noDet: 19%; Cruzain Triton: -1%

What do the screens show for `O=[N+]([O-])c1cc(S(=O)(=O)N2CCCC2)ccc1NN=C1CCCCC1`?
Cruzain inh noDet: 19%; Cruzain Triton: 1%

How did CCOC(=O)C1=C(CSc2nc3ccccc3s2)NC(=O)NC1c1cc(C)ccc1C (stereo not given) do in these assays?
Cruzain inh noDet: 32µM*; Cruzain Triton: 2%

What do the screens show for `COc1cccc(CC(=O)Nc2ccc3nc(N4CCC(C)CC4)cc(C)c3c2)c1`?
Cruzain inh noDet: -7%; Cruzain Triton: -12%

How did Cc1ccc(NC(=O)CSc2nc(-c3cccs3)cc(C(F)(F)F)n2)cc1C do in these assays?
Cruzain inh noDet: 0%; Cruzain Triton: -4%

What do the screens show for `CC(=O)Nc1ccc(-c2nnc3n(CC(C)C)c(=O)c4ccccc4n23)cc1`?
Cruzain inh noDet: -5%; Cruzain Triton: -3%

Results for CCN=C(Nc1ccc2c(c1)OCO2)SC1CC(=O)N(c2ccccc2F)C1=O (stereo not given) ?
Cruzain inh noDet: -8%; Cruzain Triton: -4%

How did COc1cccc(-n2c(/C=C/c3ccccc3O)nc3ccccc3c2=O)c1 do in these assays?
Cruzain inh noDet: 20µM*; Cruzain Triton: -8%

Results for CCOc1ccc(CN2C(=O)c3ccccc3Sc3ccc(C(=O)NCCc4ccccc4)cc32)cc1 ?
Cruzain inh noDet: inconclusive; Cruzain Triton: -6%

How did Cc1nc(/N=C(\N)NC(=O)N2c3ccccc3Sc3ccccc32)nc2ccccc12 do in these assays?
Cruzain inh noDet: 7.9µM*; Cruzain Triton: -4%

How did Cc1cc(NC(=O)c2ccc3c(c2)C(=O)N(C)C3=O)no1 do in these assays?
Cruzain inh noDet: 10%; Cruzain Triton: 2%

What do the screens show for `COc1cccc(Nc2sc(C(=O)c3ccc(F)cc3)c(N)c2C(=O)NCc2ccc(Cl)cc2)c1`?
Cruzain inh noDet: -16%; Cruzain Triton: -3%

Results for C=CCn1c(SCc2cc(C(C)=O)ccc2OCC)nc2ccccc2c1=O ?
Cruzain inh noDet: inconclusive; Cruzain Triton: 14µM*

Results for COc1cccc(NC(=O)Cn2c(=O)n(Cc3ccc(C(=O)NCc4ccc(C)cc4)cc3)c(=O)c3ccccc32)c1 ?
Cruzain inh noDet: 13µM*; Cruzain Triton: -1%

Results for COc1cc(C2=N/C(=C\c3ccccc3)C(=O)O2)cc(OC)c1OC ?
Cruzain inh noDet: -8%; Cruzain Triton: 3%

What do the screens show for `CCN(C(=O)CSc1nc2ccccc2n1Cc1ccc(F)cc1Cl)c1ccccc1`?
Cruzain inh noDet: 0%; Cruzain Triton: -4%

Results for CC1CCC(NC(=O)C2(C)Cc3ccccc3C(=O)N2Cc2ccc(F)cc2)CC1 (stereo not given) ?
Cruzain inh noDet: 4%; Cruzain Triton: -2%

How did O=C(Nc1ccc2oc(-c3cccc4ccccc34)nc2c1)c1ncn[nH]1 do in these assays?
Cruzain inh noDet: inconclusive; Cruzain Triton: -3%

Results for CC(Nc1oc(-c2ccc(COc3ccccc3)o2)nc1C#N)c1ccccc1 (stereo not given) ?
Cruzain inh noDet: 20µM*; Cruzain Triton: -3%

What do the screens show for `Cc1ccc2nc(SCC(=O)c3ccc4c(c3)OCO4)[nH]c2c1`?
Cruzain inh noDet: inconclusive; Cruzain Triton: -3%

How did COc1ccc(NC(=O)CSc2nnc(NC(=O)Nc3ccccc3)s2)cc1OC do in these assays?
Cruzain inh noDet: 9%; Cruzain Triton: -2%

What do the screens show for `CCOC(=O)c1ccc(N2C(=O)c3[nH]nc(-c4ccc(OCC)cc4)c3C2c2cccs2)cc1` (stereo not given)?
Cruzain inh noDet: inconclusive; Cruzain Triton: -2%

How did CC(C)n1cc(/C=C2\NC(=O)N(c3cccc(Cl)c3)C2=O)c2ccccc21 do in these assays?
Cruzain inh noDet: 25µM*; Cruzain Triton: -1%

Results for CCn1c2ccccc2c2cc(/C=N/NC(=O)c3ccccc3)ccc21 ?
Cruzain inh noDet: 32µM*; Cruzain Triton: inconclusive

What do the screens show for `COC(=O)Cc1c(C)c2ccc(O)c(CN3CCCC(C)C3)c2oc1=O` (stereo not given)?
Cruzain inh noDet: inconclusive; Cruzain Triton: 25µM*

What do the screens show for `Nn1cnnc1N/N=C\c1ccc(-c2ccccc2[N+](=O)[O-])o1`?
Cruzain inh noDet: -7%; Cruzain Triton: 20µM*

How did O=C(CSc1ccccc1)Nc1ccc(-c2nc3ccccc3[nH]2)cc1 do in these assays?
Cruzain inh noDet: inconclusive; Cruzain Triton: -16%

Results for CCOc1cc(C(=O)Nc2ccc(-c3nc4ncccc4o3)cc2C)cc(OCC)c1OCC ?
Cruzain inh noDet: -1%; Cruzain Triton: 1%

What do the screens show for `CN1CCN(CN2C(=O)C3C4C=CC(C3C2=O)C2C3C(=O)N(CN5CCN(C)CC5)C(=O)C3C42)CC1` (stereo not given)?
Cruzain inh noDet: -4%; Cruzain Triton: 4%

Results for CCc1cccc(C)c1NC(=O)COC(=O)c1c2c(nc3ccccc13)/C(=C\c1cccs1)CCC2 ?
Cruzain inh noDet: 7.9µM*; Cruzain Triton: 0%

What do the screens show for `COc1cccc(CNC(=O)C(=O)Nc2c3c(nn2-c2ccccc2)CSC3)c1`?
Cruzain inh noDet: inconclusive; Cruzain Triton: 0%

Results for O=C(c1ccccc1)c1nn(-c2cccc(Cl)c2)c2nc(-c3ccccc3)cc(=O)n12 ?
Cruzain inh noDet: 25µM*; Cruzain Triton: 4%

Results for COc1ccc(N2CCN(c3oc(-c4ccccc4C)nc3S(=O)(=O)c3ccccc3)CC2)cc1 ?
Cruzain inh noDet: 13µM*; Cruzain Triton: -4%

Results for COc1cc(OC)cc(C(=O)Nc2ccc(-c3nc4ccccc4o3)cc2)c1 ?
Cruzain inh noDet: inconclusive; Cruzain Triton: -5%

What do the screens show for `O=c1c(-c2cccc(F)c2)nc2cncnc2n1Cc1ccccc1Cl`?
Cruzain inh noDet: -16%; Cruzain Triton: -3%

Results for Cc1csc2nc(-c3cccc(NC(=O)c4ccc(S(N)(=O)=O)cc4)c3)cn12 ?
Cruzain inh noDet: -21%; Cruzain Triton: -3%

How did O=C(Nc1ccc(Cl)c(-c2nc3cc(Cl)ccc3o2)c1)c1cc([N+](=O)[O-])ccc1N1CCOCC1 do in these assays?
Cruzain inh noDet: -18%; Cruzain Triton: 5%

What do the screens show for `O=C(Nc1cccc(C(=O)N2CCN(c3ccc(Cl)cc3)CC2)c1)c1nsc2ccccc12`?
Cruzain inh noDet: 20µM*; Cruzain Triton: 0%

How did C[C@H]1C2=C3C(CC[C@H]4C(OCc5ccc(F)cc5C(F)(F)F)OC[C@](C)([C@@H]34)N(C(=O)OC(C)(C)C)C2)C(CO)C1CO (stereo not given in full) do in these assays?
Cruzain inh noDet: inconclusive; Cruzain Triton: -6%

How did O=C(N/N=C\c1cn(-c2ccccc2)nc1-c1ccccc1)c1ccc2c(c1)OCO2 do in these assays?
Cruzain inh noDet: 20µM*; Cruzain Triton: 0%

Results for CC(C)(C)c1ccc(C(=O)Nc2ccc(Cl)cc2C(=O)c2ccccc2)cc1 ?
Cruzain inh noDet: -14%; Cruzain Triton: -2%

Results for CCOc1ccc(NC(=O)c2ccc3c(SCC(=O)O)c4c(nc3c2)CCC4)cc1 ?
Cruzain inh noDet: -4%; Cruzain Triton: -1%

Results for CCc1ccc(CNC(=O)CN2C(=O)CSc3ccc(S(=O)(=O)N4CCOCC4)cc32)cc1 ?
Cruzain inh noDet: 9%; Cruzain Triton: 0%

Results for Cc1cccc(NS(=O)(=O)c2ccc3c(c2)CCN3C(=O)C2CCC2)c1 ?
Cruzain inh noDet: -9%; Cruzain Triton: -8%

What do the screens show for `O=C(NCCNC(=O)c1ccco1)c1cccc(F)c1`?
Cruzain inh noDet: 2%; Cruzain Triton: 0%

What do the screens show for `CCOC(=O)c1ccc(-c2c(C)cc3oc(=O)cc(-c4ccccc4)c3c2C)cc1`?
Cruzain inh noDet: 4.5µM*; Cruzain Triton: 3%

How did CCc1cccc(CC)c1NC(=O)C(Cc1ccccc1)NS(=O)(=O)c1cccc2nsnc12 (stereo not given) do in these assays?
Cruzain inh noDet: -12%; Cruzain Triton: -3%
